% cells with GFP-LC3 spots and toxicity data for 41 molecules are collected here from PubChem BioAssay AID463193 (University of Pittsburgh Molecular Library Screening Center, 2010).

SMILES strings stand for the structures. In all, about 190,000 compounds went through this assay and about 1,900 (1%) were called active.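 The calls were made as follows: active = percentage of spot-positive cells more than 3 SD above its plate mean, without a fluorescence outlier flag or 80% toxicity; inconclusive = no clear call, values can overlap the other calls; inactive = the rest.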 Many of the other results were omitted from the sample, so actives are more common in it than they were.

The test can be described thus: GFP-LC3 puncta formation changes – imaging, high-content, MEF GFP-LC3, primary screen (AID 463193).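 As to % cells with GFP-LC3 spots: spot-positive cell cutoff set from DMSO-treated cells.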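 As to toxicity: cell loss after 18 h compound exposure.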 The following applies: autophagy, at 10 µM; % cells with GFP-LC3 spots: stronger effect = higher value; toxicity: measured here: cell loss, nuclei count.
As for `COc1ccc(-n2ncc3c(N4CCCc5ccccc54)ncnc32)cc1`, the % cells with GFP-LC3 spots was 7.91% (inactive) and the toxicity turned out to be 7.86%.
Consider `Cc1cc(C)c(S(=O)(=O)NCCCN2CCOCC2)cc1Br`, for which the % cells with GFP-LC3 spots was 19.8% (active) and the toxicity was 9.5%.
As for `Cc1ccc(-c2nnc(-c3ccc(NC(=O)c4cccs4)cc3)o2)cc1`, the % cells with GFP-LC3 spots is 9.58% (inactive) and the toxicity is -19.8%.
With `Cc1ccc(NC(=O)NC2CCCCC2)cc1S(=O)(=O)N1CCOCC1`, the % cells with GFP-LC3 spots was 9.14% (inactive) and the toxicity was -3.67%.
On to `CCN1CCN(CCNC(=O)c2ccc(/C=C3/Sc4ccccc4N(Cc4cccc(C)c4)C3=O)cc2)CC1`, for which the % cells with GFP-LC3 spots was 34.4% (inactive) and the toxicity is 30.3%.
For `CCOC(=O)/C(C#N)=C/c1cn(CCC(=O)O)nc1-c1ccc(Br)cc1` the same measures were 0.855% (inactive) and -6.28%.
In the case of `O=C(O)CCC(=O)Nc1nc2ccc([N+](=O)[O-])cc2s1`, the % cells with GFP-LC3 spots was 6.76% (inactive) and the toxicity is 11.6%.
As to `O=C(/C=C/c1ccc(F)cc1)Nc1cccc(S(=O)(=O)Nc2cccc(C(F)(F)F)c2)c1`, the % cells with GFP-LC3 spots was 3.21% (inactive) and the toxicity is 11.4%.
For `CCn1c(=O)cc(OCC(=O)NCCCN2CCN(c3cccc(Cl)c3)CC2)c2ccccc21`, in that order: 14.4% (active) and 23.1%.
In the case of `O=C(O)COc1ccc(/C=N/O)cc1Br`, the % cells with GFP-LC3 spots was 17% (inactive) and the toxicity was 9.84%.
For `Cc1ccc(OCC(=O)Nc2ccc(-c3nc4ncccc4o3)cc2)cc1` the same measures were 13.3% (inactive) and -0.528%.
For `Cc1cc(C)c2c(n1)nn1c(N3CCN(c4cccc(Cl)c4)CC3)cc(C)nc21` the same measures were 11.4% (active) and 3.85%.
In the case of `CCOC(=O)CC(=O)CSc1nc(-c2ccccc2)cc(-c2ccc(Cl)cc2)c1C#N`, the % cells with GFP-LC3 spots is 3.63% (inactive) and the toxicity was -4.4%.
For `CN(C)CCNC(=O)Cc1ccc([N+](=O)[O-])cc1` the same measures were 4.19% (inactive) and 2.43%.
On to `O=C(NNC(=O)c1cc2c(s1)CCCC2)c1ccccc1`, for which the % cells with GFP-LC3 spots is 9.94% (inactive) and the toxicity is -13.8%.
With `CCN1CCN(C(=O)c2ccc(CN(c3ccc(C)c(C)c3)S(C)(=O)=O)cc2)CC1`, the % cells with GFP-LC3 spots was 5.04% (inactive) and the toxicity was -26.7%.
In the case of `COc1ccc(NC(=O)N2CCC(Cc3ccccc3)CC2)cc1`, the % cells with GFP-LC3 spots was 5.76% (inactive) and the toxicity is -6.26%.
As for `COc1cc(N=Cc2c(O)[nH]c3ccccc23)cc(OC)c1OC`, the % cells with GFP-LC3 spots is 1.9% (inactive) and the toxicity stood at 14.8%.
In the case of `CCOC(=O)N1CCN(C(=O)c2ccccc2N(Cc2ccccc2)S(=O)(=O)c2ccc(OC)cc2)CC1`, the % cells with GFP-LC3 spots is 19.1% (inactive) and the toxicity was 5.8%.
Take `COc1ccc(Nc2nc(-c3ccccc3)cs2)cc1`: the % cells with GFP-LC3 spots was 11.9% (inactive) and the toxicity was -34.3%.
As to `O=C(O)CCn1c(SCc2cc(=O)n3ccccc3n2)nc2ccsc2c1=O`, the % cells with GFP-LC3 spots is 0.605% (inactive) and the toxicity was 8.22%.
On to `Cc1cc(C)c2c(n1)nn1c(N3CCOCC3)cc(C)nc21`, for which the % cells with GFP-LC3 spots is 8.07% (inactive) and the toxicity came to 5.9%.
With `CC1=CC(=C(C#N)c2nc3ccccc3s2)C=C(C)N1c1ccc(F)cc1F`, the % cells with GFP-LC3 spots is 27.8% (active) and the toxicity worked out at 15.8%.
For `CC(=O)C1(C)N(O)C(C)(C)C(c2cccs2)=[N+]1[O-]` (configuration not stated), the % cells with GFP-LC3 spots was 3.17% (inactive) and the toxicity was -3.76%.
Take `Cc1ccc(/C([O-])=C(/C(=S)NCc2ccco2)[n+]2ccccc2)cc1[N+](=O)[O-]`: the % cells with GFP-LC3 spots is 1.01% (inactive) and the toxicity was 4.63%.
Turning to `Cc1c(/C=N/N2C(=O)C3C4C=CC(C4)C3C2=O)c2ccccc2n1C` (configuration not stated), the % cells with GFP-LC3 spots was 7.41% (inactive) and the toxicity was -40.2%.
For `COc1ccc(C(c2nnnn2Cc2cccs2)N2CCN(c3ccccc3)CC2)cc1OC` (configuration not stated), in that order: 10.1% (active) and 46.3%.
For `O=C(CN1C(=O)C2C3CCC(C3)C2C1=O)Oc1ccc2ccccc2c1` (configuration not stated), the % cells with GFP-LC3 spots is 18.4% (active) and the toxicity came out at -20.7%.
For `O=[N+]([O-])c1ccc(Sc2n[nH]c(-c3ccco3)n2)nc1`, in that order: 0% (inactive) and 4.9%.
Regarding `O=C(Cc1c(F)cccc1Cl)Nc1ccc(-n2cnnn2)cc1`, the % cells with GFP-LC3 spots is 1.73% (inactive) and the toxicity was 5.48%.
On to `CSc1ccc(CCNC(=O)C2CCN(c3nnc(-n4cccc4)s3)CC2)cc1`, for which the % cells with GFP-LC3 spots is 4.67% (inactive) and the toxicity was 3.56%.
For the molecule `CCOC(=O)C1CCN(C(c2cc3cc(C)cc(C)c3[nH]c2=O)c2nnnn2C2CCCCC2)CC1` (configuration not stated), the % cells with GFP-LC3 spots was 19.2% (active) and the toxicity is 24.2%.
For `O=c1[nH]c(=S)[nH]c2[nH]c(=S)[nH]c12` the same measures were 16.3% (inactive) and 14.2%.
Consider `Cc1cccc(-n2ncc3c(N4CCc5ccccc54)ncnc32)c1`, for which the % cells with GFP-LC3 spots was 1.09% (inactive) and the toxicity is -9.01%.
Consider `Cc1ccc(S(=O)(=O)NCCN2CCOCC2)cc1C`, for which the % cells with GFP-LC3 spots is 1.8% (inactive) and the toxicity is 15.4%.
As to `CC1=CC(C)(C)Nc2ccc(OC(=O)CN3C(=O)C4CCCCC4C3=O)cc21` (configuration not stated), the % cells with GFP-LC3 spots was 8.28% (inactive) and the toxicity was 24.4%.
For `CCn1nc(C)c(/C=N/NC(=O)Cc2ccc(Cl)cc2)c1C`, the % cells with GFP-LC3 spots is 4.23% (inactive) and the toxicity is 8.44%.
Regarding `CCC(C)NC(=O)/C=C/c1ccc(S(=O)(=O)NCc2ccco2)cc1` (configuration not stated), the % cells with GFP-LC3 spots was 13.9% (inactive) and the toxicity was determined as -4.92%.
As for `c1cc(-n2cnnn2)ccc1NC1=NCCC1`, the % cells with GFP-LC3 spots is 12.1% (active) and the toxicity stood at -6.55%.
For `CCC1=C(C(=O)OC)C(c2cc(OC)ccc2OC)C(C#N)=C(N)O1` (configuration not stated), the % cells with GFP-LC3 spots is 2.22% (inactive) and the toxicity is -10.7%.
On to `Cc1ccc(Nc2nc(CSc3nnnn3-c3ccccc3)cc(=O)[nH]2)cc1`, for which the % cells with GFP-LC3 spots was 3.58% (inactive) and the toxicity stood at 2.22%.
